Laboratory results published in PubChem BioAssay AID1486 (The Scripps Research Institute Molecular Screening Center, 2009).
Out of some 220,000 compounds screened, about 2,400 (1.1%) were called active. Shown is part of a subset that was picked to be rich in actives. A number with no mark means an inactive call.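 The calls were made as follows: active = inhibition above a per-campaign cutoff, the mean inhibition of all tested compounds plus 3 SD (cut at about 27% in these data); inactive = the rest.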

Assay: growth loss in parental Ba/F3 cells – cell-based, murine pro-B, CellTiter-Glo luminescence, counter-screen for JAK2V617F inhibitor project (AID 1486);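 also: 0% = DMSO wells and 100% = JAK Inhibitor I control wells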
Conditions: Ba/F3 parental viability, CellTiter-Glo ATP luminescence; at 5.6 µM; stronger effect = higher value

Row | Compound | inhibition
1 | Cc1ccc(-c2nc(SCC(=O)Nc3ccccc3OC(F)F)c3c(C)c(C(=O)O)sc3n2)cc1 | 1.45%
2 | COc1ccc(OCCC(=O)c2ccc(OC)cc2)cc1 | -3.65%
3 | NS(=O)(=O)c1ccc(CNC(=O)c2cnccn2)cc1 | -6.36%
4 | COC(=O)c1cccc(NS(C)(=O)=O)c1 | -2.38%
5 | CS(=O)(=O)N1CCN(C(=O)Cc2ccccc2)CC1 | -0.7%
6 | CC[n+]1c(C)n(-c2ccccc2)c2ccc(NC(C)=O)cc21 | 57.7% (active)
7 | CCCCNC(=O)OCCSCCS(=O)(=O)c1ccc(Cl)cc1 | -2.09%
8 | Cc1cc(C)n(-c2cc(Oc3ccccc3)ncn2)n1 | 4.63%
9 | O=S(=O)(c1ccc(-c2ccccc2)cc1)N1CCCC1 | 7.94%
10 | CCCN(CCC)CC(O)COc1ccccc1C(=O)Nc1ccccc1 (centres undefined) | 1.95%
11 | CC1CCCN(S(=O)(=O)c2ccc(C(=O)Nc3nnc(-c4ccncc4)o3)cc2)C1 (centres undefined) | 6.63%
12 | CCCCN(C)c1ccc([N+](=O)[O-])cc1 | 8.6%
13 | CCOC(=O)c1ccc(NC(=O)Cn2nnc(-c3ccc(C)cc3)n2)cc1 | 1.76%
14 | Cc1nnc(N/N=C/c2ccccn2)[nH]c1=O | 1.19%
15 | Cc1nc(/N=C(\N)NC(=O)NC2CCCCC2)nc2ccccc12 | 4.49%
16 | C=CCNC(=S)N1CCc2[nH]c3ccccc3c2C1 | 0.22%
17 | O=C(Nc1ccccc1Cl)/C(Cl)=C(\Cl)S(=O)c1ccccc1 (centres undefined) | 104% (active)
18 | Cc1cc(C)nc(S/C=C/C(=O)c2ccccc2)n1 | 6.81%
19 | CCOCCCn1c(NN)nc2ccccc2c1=O | 1.96%
20 | CCO/C=C1\C(=O)N(c2ccc(OCC)cc2)C(=O)c2ccccc21 | 0.91%
21 | Fc1ccc(NC(=S)N2CCc3[nH]c4ccccc4c3C2)cc1 | 35% (active)
22 | CC1=C(C)CC(C(=O)NNC(=O)c2csc3c2CCC(C(C)(C)C)C3)C(C(=O)O)C1 (centres undefined) | 4.65%
23 | CCN(C(=O)COC(=O)c1c(NC(C)=O)sc(C)c1C)C1CCS(=O)(=O)C1 (centres undefined) | 8.25%
24 | CS(=O)(=O)c1ccc2nnn(OCC(=O)Nc3cccc(C#N)c3)c2c1 | -2.77%
25 | COc1ccc(NC(=O)C(CC(C)C)NS(=O)(=O)c2ccc3c(c2)CCN3C(C)=O)cc1OC (centres undefined) | 1.81%

Row | Compound | inhibition
26 | Cc1cc(NC(=O)CN2C(=O)NC(C)(CCc3ccccc3)C2=O)no1 (centres undefined) | -0.49%
27 | CCN(CC)c1ccc(NC(=O)c2ccc(Cl)nc2)cc1 | 72.5% (active)
28 | COc1cc(OC)cc(C(=O)NCC(=O)OCc2csc(-c3ccccc3)n2)c1 | 10.9%
29 | c1ccc(-n2ncc3c(N4CCCC4)ncnc32)cc1 | 2.78%
30 | CC(=O)NCc1ccc(S(=O)(=O)NC2CCN(Cc3ccccc3)CC2)cc1 | -3.37%
31 | Cc1cc(NCc2cccnc2)no1 | 1.06%
32 | O=c1oc(-c2ccccc2NS(=O)(=O)c2ccc(Cl)cc2)nc2ccccc12 | 2.45%
33 | Nc1ccc(N=Nc2ccccc2Cl)c(N)n1 | -6.75%
34 | CN(NC(=O)c1ccccc1F)c1nc(C(F)(F)F)nc2ccccc12 | 73.9% (active)
35 | Fc1ccc2[nH]c3c(N4CCN(Cc5ccc6c(c5)OCO6)CC4)ncnc3c2c1 | 43.4% (active)
36 | CCCc1nnc(SCC(=O)N2C(C)CCCC2C)n1CC (centres undefined) | 2.43%
37 | COc1ccc2c(c1OC)C(=O)OC2Nc1nc(-c2ccccc2)cs1 (centres undefined) | 40.2% (active)
38 | O=C(c1cncc(Br)c1)N1CCN(c2ccc([N+](=O)[O-])cc2)CC1 | 6.79%
39 | COc1ccc(-c2csc(-c3cccs3)n2)cc1OC | 6.08%
40 | COc1ccc(Nc2cc(=O)n(-c3ccccc3)c3c2c(=O)n(C)c(=O)n3C)cc1 | 4.99%
41 | CC1CCN(Cc2nc(-c3ccc(Cl)cc3)no2)CC1 | 36% (active)
42 | COc1cccc(C(=O)Nc2ccc(N3CCCC3)cc2)c1 | 45.8% (active)
43 | CCOC(=O)c1cn(Cc2cccc(C)c2)nn1 | 2.15%
44 | COc1ccccc1C1C(C#N)=C(N)Oc2c1c(-c1ccccc1)nn2-c1ccccc1 (centres undefined) | 4.31%
45 | CC(=O)N/C(=C/c1ccc(OC(F)F)cc1)C(=O)O | 6.54%
46 | COC(=O)c1sccc1NC(=O)CC1C(=O)NCCN1C(=O)Nc1ccc(F)cc1F (centres undefined) | -2.58%
47 | CCOC(=O)/C(=N\Nc1ccccc1[N+](=O)[O-])c1csc(Nc2ccccc2)n1 | 12%
48 | CCN(CC)c1ccc(/C=N/NC(=O)c2cnccn2)c(O)c1 | 34.4% (active)
49 | Cc1ccc(-c2cnc(NC(=O)CCC(=O)N(C)Cc3ccccc3)n2C)cc1 | 62.4% (active)
